# Source: PubChem BioAssay AID2073 (Sanford-Burnham Center for Chemical Genomics, 2009)
# The campaign covered roughly 290,000 compounds. About 570 (0.2%) were called active. About 1% were inconclusive and are not listed. Cut-off read from the data, not from the text of the source: active = inhibition mostly above about 51% (no sharp cut-off); inconclusive = no clear call, values can overlap the other calls; inactive = mostly below about 53%. Only a selection was taken, and actives are over-represented in it overall.
# Target: Voltage-dependent N-type calcium channel subunit alpha-1B (Homo sapiens) (UniProt Q00975)
# Sequence (Q00975 whole entry, looked up): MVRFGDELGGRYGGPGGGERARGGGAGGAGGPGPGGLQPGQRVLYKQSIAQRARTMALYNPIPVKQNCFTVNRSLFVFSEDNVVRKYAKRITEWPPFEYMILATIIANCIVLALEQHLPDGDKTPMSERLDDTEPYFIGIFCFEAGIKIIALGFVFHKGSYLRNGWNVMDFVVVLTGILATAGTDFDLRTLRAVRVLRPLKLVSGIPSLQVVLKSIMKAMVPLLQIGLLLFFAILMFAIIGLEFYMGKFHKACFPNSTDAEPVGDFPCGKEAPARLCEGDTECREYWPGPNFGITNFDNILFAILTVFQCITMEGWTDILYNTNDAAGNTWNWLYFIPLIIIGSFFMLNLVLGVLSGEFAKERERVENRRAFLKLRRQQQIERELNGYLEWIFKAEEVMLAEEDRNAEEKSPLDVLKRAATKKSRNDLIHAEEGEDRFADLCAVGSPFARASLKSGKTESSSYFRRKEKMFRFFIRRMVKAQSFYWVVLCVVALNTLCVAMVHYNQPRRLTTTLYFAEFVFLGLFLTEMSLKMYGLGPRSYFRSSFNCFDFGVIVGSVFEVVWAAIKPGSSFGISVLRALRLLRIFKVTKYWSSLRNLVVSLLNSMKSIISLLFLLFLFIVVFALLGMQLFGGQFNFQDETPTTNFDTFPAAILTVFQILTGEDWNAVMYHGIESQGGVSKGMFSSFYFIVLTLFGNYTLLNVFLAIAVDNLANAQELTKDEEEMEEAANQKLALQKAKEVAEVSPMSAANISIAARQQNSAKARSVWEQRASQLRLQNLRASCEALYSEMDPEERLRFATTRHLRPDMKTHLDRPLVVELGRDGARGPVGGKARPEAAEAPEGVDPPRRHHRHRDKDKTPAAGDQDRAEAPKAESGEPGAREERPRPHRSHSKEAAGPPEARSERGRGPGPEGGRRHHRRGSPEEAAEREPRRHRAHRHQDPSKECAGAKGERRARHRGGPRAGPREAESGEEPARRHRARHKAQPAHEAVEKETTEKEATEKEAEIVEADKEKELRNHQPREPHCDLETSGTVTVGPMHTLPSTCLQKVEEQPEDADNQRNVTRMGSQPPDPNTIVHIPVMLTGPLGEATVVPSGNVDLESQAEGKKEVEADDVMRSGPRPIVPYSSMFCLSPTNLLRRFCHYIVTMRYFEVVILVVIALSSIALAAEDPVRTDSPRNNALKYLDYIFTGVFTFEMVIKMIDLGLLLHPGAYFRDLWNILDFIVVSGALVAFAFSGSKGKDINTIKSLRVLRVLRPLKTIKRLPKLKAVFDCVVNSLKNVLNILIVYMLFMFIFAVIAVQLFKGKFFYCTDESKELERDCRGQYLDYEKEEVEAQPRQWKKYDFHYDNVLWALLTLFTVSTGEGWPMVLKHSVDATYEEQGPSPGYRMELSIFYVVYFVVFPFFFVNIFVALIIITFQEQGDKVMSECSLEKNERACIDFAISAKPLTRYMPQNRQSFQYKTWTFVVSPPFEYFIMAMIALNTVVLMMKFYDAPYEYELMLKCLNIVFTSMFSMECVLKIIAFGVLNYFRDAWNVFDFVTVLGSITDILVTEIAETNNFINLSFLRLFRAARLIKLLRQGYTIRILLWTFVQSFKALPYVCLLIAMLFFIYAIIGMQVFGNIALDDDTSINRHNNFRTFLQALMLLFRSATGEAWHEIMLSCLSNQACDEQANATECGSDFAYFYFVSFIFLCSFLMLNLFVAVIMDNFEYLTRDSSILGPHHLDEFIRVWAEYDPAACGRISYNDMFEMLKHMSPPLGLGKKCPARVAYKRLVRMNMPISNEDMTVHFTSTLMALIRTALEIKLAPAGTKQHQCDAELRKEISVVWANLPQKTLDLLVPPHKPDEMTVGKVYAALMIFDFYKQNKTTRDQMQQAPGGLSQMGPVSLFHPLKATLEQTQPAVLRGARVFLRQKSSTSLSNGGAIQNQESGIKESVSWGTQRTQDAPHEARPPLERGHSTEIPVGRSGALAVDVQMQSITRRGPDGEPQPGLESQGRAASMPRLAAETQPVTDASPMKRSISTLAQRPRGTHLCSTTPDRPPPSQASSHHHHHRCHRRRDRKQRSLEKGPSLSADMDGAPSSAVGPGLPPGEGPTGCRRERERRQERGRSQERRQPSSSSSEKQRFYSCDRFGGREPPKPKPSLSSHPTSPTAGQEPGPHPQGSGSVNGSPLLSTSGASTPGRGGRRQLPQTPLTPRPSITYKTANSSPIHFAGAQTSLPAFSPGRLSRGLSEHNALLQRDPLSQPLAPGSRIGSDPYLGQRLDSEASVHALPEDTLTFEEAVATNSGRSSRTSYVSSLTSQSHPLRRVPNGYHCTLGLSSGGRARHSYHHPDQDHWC
# Test: disruptors of CaV2.2 binding to Mint1 – biochemical, HTRF (AID 2073)
# Settings: HTRF protein-protein interaction, Mint1-CaV2.2, at 20 µM, stronger effect = higher value
# [1] = measured here: average of repeat tests
Compound,inhibition,inhibition [1]
O=C(O)CCCCC1CCSS1 (stereo not drawn),101% (active),
CN1/C(=C/C(=O)C2CC2)C(C)(C)c2ccccc21,3.3% (inactive),
CC(=O)Oc1cc(O)c2c(c1)OC(c1ccc(OC(C)=O)c(OC(C)=O)c1)C(OC(C)=O)C2=O (stereo not drawn),8.9% (inactive),
CCC(C)/C(C)=N/NC(=O)CSc1nc2ccccc2[nH]1 (stereo not drawn),-5.4% (inactive),
CC(C)CCN(C)C1CCN(S(=O)(=O)c2cccc(C(F)(F)F)c2)CC1,12.2% (inactive),
CC(=O)C1(C)OC(N)=C(C#N)C(c2ccccc2)C1(C#N)C#N (stereo not drawn),48% (inactive),
CN(C)CCNc1nc2c(c(=O)[nH]c(=O)n2C)n1CC(O)COc1ccc(Cl)cc1 (stereo not drawn),-3% (inactive),
COc1cc(/C=N/NC(=O)c2ccncc2)ccc1OC(C)=O,11.8% (inactive),
O=c1cc(O)c2sc(Nc3ccc(F)cc3)nc2[nH]1,63.2% (active),
O=S(=O)(NCC1CCCO1)c1ccc(Oc2ccccc2)cc1 (stereo not drawn),8.9% (inactive),
COc1ccc(N2C(=O)C(Cl)=C(N3CCCC3)C2=O)cc1,19.5% (inactive),
COc1ccc(C2CC(=O)N3CN(c4ccc(C)c(Cl)c4)CSC3=C2C#N)cc1 (stereo not drawn),80.8% (inactive),11.1%
NC(=O)c1ccc2c(=O)n3c(-c4cc(Cl)c(N)c(Cl)c4)csc3nc2c1,-27% (inactive),
CCOc1ccc(C(=O)NCC(=O)OCC(=O)c2ccc3c(c2)-c2ccccc2C3)cc1,18.8% (inactive),
Cc1nc(C)c(C(=O)OCC(=O)N2CCN(c3ccccc3)CC2)s1,-4.9% (inactive),
Cc1ccc(-n2nnnc2SCc2nc3sc(C)c(C)c3c(=O)[nH]2)cc1,12% (inactive),
Fc1ccc(N=c2ssnc2Cl)c(F)c1,91.2% (active),
COc1cc(C(=O)NCCC(=O)NCCCN2CCCCC2)cc(OC)c1OC,-4% (inactive),
CCc1nnc(N/N=C/c2c(C)[nH]c3ccccc23)n1N,55.5% (active),
CCCn1c(O)c(C=Nc2ccccc2)sc1=S,35.6% (inactive),
COc1ccc(S(=O)(=O)N2c3ccccc3OCC2C(C)(C)C)cc1 (stereo not drawn),50.4% (active),
O=c1cc2oc3cc(O)c(O)cc3c(-c3ccccc3[N+](=O)[O-])c-2cc1O,15.9% (inactive),
c1ccc2c(c1)CCN(CCCNc1nc3ccccc3n3cnnc13)C2,50.8% (active),
Cc1cc(C(=O)OCC(=O)Nc2cc(S(=O)(=O)N(C)C)ccc2C)c2ccccc2n1,-2.8% (inactive),
O=C(O)C=C1CCN(c2ncc(C(F)(F)F)cc2Cl)CC1,13.7% (inactive),
COC(=O)c1sc2ccccc2c1NC(=O)c1ccc(S(=O)(=O)N2CCCCC2C)cc1 (stereo not drawn),-0.4% (inactive),
O=C(NNc1nc(-c2ccccc2)cs1)c1ccc(F)cc1,60% (inactive),-6.1%

Compound,inhibition,inhibition [1]
CC1=NN(c2ccc(C)cc2)C(=O)/C1=C/c1ccc(-c2cc([N+](=O)[O-])ccc2O)o1,44.4% (inactive),
Cc1ccc(N=C2NC(=O)/C(=C\c3ccco3)S2)cc1,58.4% (inactive),6.9%
CCOC(=O)c1cn2nc(Oc3cccc(F)c3)ccc2n1,4.6% (inactive),
O=C(/C=C\c1ccco1)Nc1nc(-c2ccccc2)cs1,0% (inactive),
COC(=O)Cn1c(C)nc2c(sc3nc(C)cc(C)c32)c1=O,7.1% (inactive),
CCc1ccc(C(=O)NNc2ccc(Cl)cc2)cc1,-10.8% (inactive),
Cc1c(C#N)c(O)[nH]c(=O)c1N=Nc1ccc(S(N)(=O)=O)cc1,1.4% (inactive),
CCOC(=O)/C=c1\s/c(=C\c2c(OCC)ccc3ccccc23)c(=O)n1CC(=O)NCC1CCCO1 (stereo not drawn),10.3% (inactive),
CC(C)(C)c1ccc(C(=O)N/N=C/c2ccc(OCCCF)cc2)cc1,21.6% (inactive),
COc1ccccc1NC(=O)C1=C(C)NC(=O)NC1c1ccccc1[N+](=O)[O-] (stereo not drawn),55.2% (active),
COc1ccc(C(=O)Nc2ccc(CN3CCOCC3)cc2)cc1Br,3% (inactive),
CCc1ccc2nc(NC(=O)c3ccc(N4C(=O)CCC4=O)cc3)sc2c1,32.1% (inactive),
O=C(Nc1ccccc1Cl)c1ccccc1,23.6% (inactive),
COC(=O)C1C(=O)NC(SC)=C(C#N)C1c1ccccc1F (stereo not drawn),8% (inactive),
Cc1ccsc1/C=N/NC(=O)CO,7.8% (inactive),
CCOC(=O)C1CCCN(C(=O)c2ccc3nc(-c4ccc(OC)c(OC)c4)c(-c4ccc(OC)c(OC)c4)nc3c2)C1 (stereo not drawn),10.2% (inactive),
COc1cccc2nc3cc(C)c(C)cc3nc12,23.4% (inactive),
COc1cccc(C2CC(=O)N3CN(c4ccccc4F)CSC3=C2C#N)c1 (stereo not drawn),75.5% (inactive),31%
CS(=O)(=O)C1=NSC2=NC(=O)/C(=C\c3cccn3-c3ccc(Cl)cc3)C(=N)N21,24.5% (inactive),
CCOc1ccc(N(CC(=O)NCc2ccco2)S(C)(=O)=O)cc1,13.2% (inactive),
O=C(NCc1ccc(Cl)cc1)c1nccnc1CO,11.8% (inactive),
O=C(O)C1CCC(N2C(=O)c3c(Cl)c(Cl)c(Cl)c(Cl)c3C2=O)CC1 (stereo not drawn),81.3% (active),
COC(=O)C1=C(C(=O)OC)[C@@H]2N(C)c3ccc(OC)cc3[C@@]23C[C@@H](C(=O)OC)N(C(=O)c2ccc(Br)cc2)C3=N1,6.3% (inactive),
O=C(O)CCCCCCCC(=O)O,0.9% (inactive),
Cc1cc(C)c2c(c1)NC(c1cc3c(cc1Br)OCO3)C1CC=CC21 (stereo not drawn),12.6% (inactive),
Fc1ccc(N=Cc2ccc[nH]2)cc1,-9.3% (inactive),
NC(=O)C1CCN(CC(=O)c2c[nH]c3ccc(F)cc23)CC1,1.6% (inactive),
